ZTA DNA inh: blocks Epstein-Barr virus ZTA, an EBNA-1 counter-screen; P03206; ZTA-DNA binding, fluorescence polarization; inhibition, % at 11 µM; actives 0.15% (n = 320,000); AID 2234; in the data active = inhibition above about 33%
Target sequence (P03206 whole entry, looked up): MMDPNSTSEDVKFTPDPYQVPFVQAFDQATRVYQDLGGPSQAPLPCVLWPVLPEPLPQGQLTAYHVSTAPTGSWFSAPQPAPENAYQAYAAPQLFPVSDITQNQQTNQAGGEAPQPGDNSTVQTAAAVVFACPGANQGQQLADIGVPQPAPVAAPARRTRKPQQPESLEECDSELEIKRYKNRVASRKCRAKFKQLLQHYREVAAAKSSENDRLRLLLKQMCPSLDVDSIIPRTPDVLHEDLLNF
EBNA-1 inh: blocks EBNA-1 binding to DNA; EBNA-1 DNA binding, fluorescence polarization; inhibition, % at 14.8 µM; actives 0.34% (n = 300,000); AID 1950; in the data active = inhibition above about 28%
dFosB activator: enhances mouse delta FosB homodimer DNA binding; actives 0.99% (n = 340,000); P13346; activation, % at 25 µM; AID 493131; purified delta FosB, TAMRA-CDK5 oligo fluorescence polarization; percent of positive-control signal above neutral wells;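 active = mean activation above about 17%, with every replicate also reaching it, limit read from the data, passing the limit was not always enough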
Rpn11 inh: Rpn11 (human) deubiquitinase inhibition; actives 0.59% (n = 360,000); O00487; inhibition, % at 20 µM; human 26S proteasome, Ub4-pepOG fluorescence polarization; 20S core pre-blocked with epoxomicin; AID 588493;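 active = inhibition at 20 µM, scaled to each plate's controls, above about 33%, limit read from the data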
Target sequence (O00487 whole entry, looked up): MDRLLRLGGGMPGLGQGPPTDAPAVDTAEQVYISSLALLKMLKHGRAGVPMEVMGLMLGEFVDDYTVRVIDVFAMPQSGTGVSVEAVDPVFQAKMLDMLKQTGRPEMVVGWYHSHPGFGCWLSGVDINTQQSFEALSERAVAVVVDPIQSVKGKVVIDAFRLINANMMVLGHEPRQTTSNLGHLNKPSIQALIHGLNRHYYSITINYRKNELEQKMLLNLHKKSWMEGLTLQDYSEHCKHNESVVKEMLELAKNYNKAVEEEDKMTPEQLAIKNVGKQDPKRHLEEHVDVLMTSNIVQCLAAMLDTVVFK
TPT1 inhibitor: inhibitors of Candida albicans tRNA 2'-phosphotransferase TPT1 | AID 1962 | actives 0.81% (n = 300,000) | inhibition, % at 5 µM | recombinant caTPT1, FP RNA substrate dephosphorylation;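 active = inhibition above the mean of all tested compounds plus 3 SD, set per screening campaign, cut at about 24% in these data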;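 note: plate controls were DMSO alone for no effect and ferristatin control at 100 nM for full effect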
NR3A LBD binder: NR3A (human) ligand-binding domain modulation | NR3A LBD differential scanning fluorimetry, Tm shift; 0% = protein alone, 100% = glycine-bound protein | Tm shift relative to glycine control, % at 25 µM | actives 2.5% (n = 340,000) | AID 1259313;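 active = melting temperature shift of at least 10% of the positive control shift, at one fixed dose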
An asterisk follows results filed as active; · = not tested or not shown. The list is not random: actives were taken first. Their share in the collection is about 4.5%.

SMILES	ZTA DNA inh	EBNA-1 inh	dFosB activator	Rpn11 inh	TPT1 inhibitor	NR3A LBD binder
O=c1ccn(CCCBr)c(=O)[nH]1	-7	-2	-3	5	0	-1
Cc1cc(SCC(=O)c2ccc(O)c(O)c2)nc2ccccc12	16	-8	5	-7	1	12*
O=C(/C=C/c1ccc2c(c1)OCCCO2)c1ccc2ccccc2c1O	0	-4	0	-10	-1	32*
COc1ccccc1/C=C1\SC(=S)N(CCC(=O)Nc2ccc(C(=O)O)c(O)c2)C1=O	12	19	-15	10	0	3
COc1ccc(-c2nn(-c3ccccc3)cc2C=O)cc1[N+](=O)[O-]	2	-2	-7	24	0	-1
CCC/C(=N\NC(=O)CNC(=O)/C=C/c1ccco1)c1ccccc1	-15	-10	2	-3	-2	10*
CCOC(=O)c1cc(-c2ccc(C)cc2)n(CCC(=O)N2CCN(c3ccccn3)CC2)c1C	-2	0	-26	-10	-2	13*
O=C(/C=C/c1ccccc1Cl)Nc1ccccc1	-2	-6	-10	-14	-2	20*
O=C(CSc1nnc2ccccn12)Nc1cccc(S(=O)(=O)N2CCOCC2)c1	1	7	-6	-4	-2	10*
N#Cc1c(N)n(-c2ccc(N)cc2)c2nc3ccccc3nc12	9	-5	-1	1	-1	0
S=C(NCc1ccco1)Nc1cccc(Cl)c1	12	3	-6	1	0	-4
COc1ccc(CN(C(=O)c2ccco2)c2ccc(Br)cc2)cc1OC	5	11	-14	-4	-1	2
CCOC(=O)c1c(C)[nH]c(C(=O)OCC(=O)Nc2sccc2C(N)=O)c1C	-8	-17	22*	17	6	29*
CC(=O)c1ccc(N2C(=NC(=O)CCc3ccccc3)SC3CS(=O)(=O)CC32)cc1 (stereo unspecified)	-7	-4	-3	4	0	-3
CCOc1ccc(C(=O)NC(=S)Nc2ccc(NC(=O)c3ccco3)cc2)cc1[N+](=O)[O-]	-4	-7	3	-4	-1	41*
N#CC1=C(c2ccc(-c3ccccc3)cc2)COC1=O	6	4	-6	40*	17	-1
NC(=O)NC(=O)CC1S/C(=N/N=C2\CSC(=O)N2)NC1=O (stereo unspecified)	-6	10	4	4	1	-1
Cc1cc(Nc2ccc(Cl)cc2)nc(NCc2ccccc2)n1	13	0	38*	-16	0	-2
COC(=O)[C@H](CCSC)NC(=O)Cn1cnc(C(=O)Nc2ccc(C)c(C)c2)n1	·	·	-6	-7	·	13*
Cc1ccc(Nc2nc(N)c3ccccc3n2)cc1Cl	6	-7	28*	5	4	39*
O=C(CSc1n[nH]c(-c2ccccc2)n1)c1ccc(O)c(O)c1	-1	2	11	-9	-1	12*
c1ccc(CN2CCN(C3=Nc4cccc5cccc3c45)CC2)cc1	·	·	16	4	·	-1
CCOC(=O)Nc1c(Cl)n(C)c(=O)n(C)c1=O	5	4	-5	-1	-1	11*
O=C(Nc1ccc(Cl)cc1)Nc1cccc2nsnc12	-13	-1	5	0	-2	21*
Nc1cc(C(=O)c2ccccc2)ccc1[N+](=O)[O-]	-4	-2	-3	0	0	0
SMILES	ZTA DNA inh	EBNA-1 inh	dFosB activator	Rpn11 inh	TPT1 inhibitor	NR3A LBD binder
FC(F)Sc1nc(-c2ccccc2)c(-c2ccccc2)n1C(F)F	0	2	-2	-2	3	18*
COc1ccc(-c2cc(C(=O)NCc3cccs3)no2)cc1	9	2	15	-8	2	2
O=C(NNC(=O)c1cccnc1SCc1cccc([N+](=O)[O-])c1)c1ccccn1	1	-3	-9	15	6	18*
C/C(CC(=O)Nc1cc(C)ccn1)=N\NC(=O)c1ccc(C(C)(C)C)cc1	-6	9	-4	-5	-4	1
COc1cc(OC)c(S(=O)(=O)Nc2ccc(C)cn2)cc1NC(C)=O	-8	-4	-13	-3	1	-11
O=C1N=c2ccccc2=C1c1sc(NS(=O)(=O)c2ccccc2)nc1O	-2	10	-7	-1	0	-6
CC1CCN(c2ccc(/C=C(\C#N)c3nn(-c4ccccc4)c(N)c3C#N)cc2[N+](=O)[O-])CC1	18	-1	-7	-4	-4	10*
COc1ccc(NC(=O)C(c2ccc(C)cc2)N(C)C(=O)CC2NC(=O)NC2=O)cc1 (stereo unspecified)	14	14	-11	-5	-2	12*
O=C(Nc1ccc(F)cc1)c1cccc(N2C(=O)C3C4C=CC(C5CC45)C3C2=O)c1 (stereo unspecified)	-4	-4	-10	-3	-1	-1
COCOCCn1cc(CN2CCS(=O)(=O)N(Cc3ccc(-c4ccc(OC)nc4)cc3)C(C(C)C)C2=O)nn1 (stereo unspecified)	·	·	·	18	·	·
O=C(Nc1ccc2c(c1)S(=O)(=O)N=C1CCCCCN12)c1ccccc1Cl	4	-5	-14	3	2	0
COC(=O)/C=C1\SC(=NC(=O)c2cccc(Cl)c2)NC1=O	-11	6	-2	-2	2	9
CCN(C(=O)CSc1nnc(CNc2cccc(OC)c2)n1C1CCCCC1)C1CCS(=O)(=O)C1 (stereo unspecified)	-12	-7	-7	-3	-6	-2
O=C1N=c2ccccc2=C1c1sc(=S)n(CC2CCCO2)c1O (stereo unspecified)	-10	-8	5	0	-3	15*
NC(=O)c1ccc(-c2nnn(CC(=O)Nc3cccc(S(=O)(=O)N4CCCC4)c3)n2)cc1	-28	·	110*	-4	·	0
COc1ccc(/C=C/C(=O)Nc2cccc(C(C)=O)c2)cc1	12	6	-22	4	4	-8
Clc1cccc(N/N=C/c2ccc(N3CCOCC3)s2)c1	4	5	3	16	9	19*
CS(=O)(=O)c1ccccc1COC(=O)Nc1ccc(Cl)cc1	5	-4	-2	-1	-1	-4
CCOC(=O)/C(C#N)=N\Nc1cc(Cl)ccc1OC	13	7	-3	10	7	0
